Reference: PubChem BioAssay (NCI)
Compounds without any hit were thinned out: in the full panel of roughly 83,000, 20% have a hit.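 Compound tested at a single concentration for 48 hours in 96-well plates; a percent growth value below 10 was scored as active.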 Values without a mark were called inactive. Active and inactive are the calls of the source.

These molecules were tested on MDA-MB-468 breast (assay: NCI-60 one-dose screen, 48 h (100 = growth as untreated, 0 = no growth, -100 = all killed)). Settings: 10 µM unless noted.

In the case of `COc1ccc(-c2c(-c3cc(OC)c(OC)c(OC)c3)noc2N)cc1`, the growth is reported as -5.06% (active).
`O=C(CCC(=O)N1CCOCC1)OCCCCCCSc1ccc([N+](=O)[O-])c2nonc12` was tested, and the growth was -43.1% (active).
For `CCCOC(=O)c1nc(N(CC2CCCCC2)C(=O)NC)sc1/N=C/c1ccccc1`, the growth was -18.8% (active).

Compared with `NS(=O)(=O)c1ccc(CCN2C(=O)C=CC2=O)cc1`, `CCc1ccc(C2=NN(c3ccc(S(C)(=O)=O)cc3)C(=O)CC2)cc1` is lower in growth: 103% for the first, 50.7% for the second.

Going from `CC(CCCC(=O)O)c1ccoc1` (stereo unspecified) to `N#Cc1c(-c2ccccc2)nc(SCC(=O)N2CCN(c3ccccc3)CC2)[nH]c1=O`, the growth falls from 119% to 106%.

Going from `Oc1cccc(CNC2CCCCC2)c1` to `O=C(O)c1cn(C2CC2)c2cc(N3CCN(C(=O)Nc4nc(-c5ccccc5)cs4)CC3)c(F)cc2c1=O`, the growth falls from 113% to 27.1%.

Compared with `Cc1ccc(NC(=S)/N=c2/n(-c3ccccc3)nc3n2CCN3C2=NCCN2)cc1`, `Cc1ccc2[nH]c3ccccc3c2c1` is lower in growth: 104% for the first, 100% for the second.
